From the supplement of paper PMC7866885, “A novel bicyclic 2,4-diaminopyrimidine inhibitor of Streptococcus suis dihydrofolate reductase” (PeerJ, 2021)
± gives the standard deviation.

System: Streptococcus suis HE06
Test: percent growth relative to DMSO control; higher = less growth inhibition
Details: 10 µM; incubation time 18 h
Protocol: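 CLSI broth microdilution: 5x10^4 CFU of Streptococcus suis (strain P1/7 or HE06) incubated with 10 µM Pathogen Box compound in cation-adjusted Mueller Hinton broth, 37 °C, 5% CO2, 18 h. Growth read as OD600 and expressed as percent of the DMSO-treated control (100%); mean ± SD of three independent experiments.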

SMILES	percent growth [%]
c1cc(C2=NCCN2)cc(-c2cc(-c3ccc(C4=NCCN4)cc3)no2)c1	103 ± 19
COc1ccc(CN2CCOc3ccc(C(C)(O)CN(C)C)cc3C2)cc1C (stereo not drawn)	103 ± 14
CC(C)(C)n1nc(Cc2ccc(F)c(Cl)c2)c2c(N)ncnc21	91.5 ± 3.1
COc1ccc2nccc(NC(=O)C3CCN(CCc4ccc(Cl)cc4)CC3)c2n1	74.3 ± 59
CC(C)(C)c1ccc(N[C@@H]2CCCC[C@H]2NC(=O)c2ccco2)cc1	104 ± 7.9
FC(F)(F)c1cccc(-c2nc3c(NCc4ccncc4)nccc3[nH]2)c1	90.4 ± 20
O=C(CCC1CCCCC1)Nc1cccc(-c2nnc(-c3ccco3)o2)c1	93.8 ± 3.7
CN1CCCN(C(c2ccccc2)c2ccc(Cl)cc2)CC1 (stereo not drawn)	91.9 ± 4.1
Cc1cccc(Cn2ccc(NC(=O)c3ccc4c(c3)OCO4)n2)c1	75.3 ± 22
Cc1cccc(-c2nc(Nc3ccncn3)c3sccc3n2)n1	0.0155 ± 0.027
O=S(=O)(c1ccc(Cl)cc1)N1CCN(C(=S)NCc2ccco2)CC1	93.7 ± 22
Cc1cccc(NC(=O)c2cc(S(=O)(=O)N(C)c3ccc(F)cc3)ccc2Cl)n1	111 ± 31
O=C(Nc1cccc(-c2ccc(NCCCN3CCCC3)nc2)c1)c1ccccc1	96.7 ± 23
O=C(Nc1nc(-c2ccccn2)cs1)c1cncn1-c1ccccc1	13.4 ± 19
CCOC(=O)c1c(NC(=O)c2c(F)c(F)c(F)c(F)c2F)sc(C(N)=O)c1C	91.9 ± 6
c1ccc(-c2cc(N3CCCCC3)c3ccccc3n2)nc1	0.646 ± 1.1
O=C(NCCN1CCCC1)c1cc(NCCN2CCOCC2)nc2ccc(Cl)cc12	95.2 ± 4.7
CO[C@@H](C(=O)N1Cc2[nH]nc(NC(=O)c3ccc(N4CCN(C)CC4)cc3)c2C1)c1ccccc1	82.9 ± 11
